# Many of the other results were omitted from the sample, so the strongest signals are more common in it than they were.
# Key:
# Test in all cases: glycan array binding signal (z-score within array); higher = stronger binding
# Conditions in all cases: glycan notation: IUPAC condensed, linker removed
# [1] = molecular target: Fuc(a1-2)Gal(b1-3)GalNAc(a1-3)[Fuc(a1-2)]Gal(b1-4)GlcNAc
# How it was run: (§1)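 Columns mapping to the same glycan were averaged after glycan names were converted to IUPAC-condensed notation. The data come from 3228 arrays in the Consortium for Functional Glycomics database, limited to those with an available protein sequence. Binding is reported as a within-array Z-score averaged across arrays of one protein sequence and across linkers.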
# [2] = molecular target: Fuc(a1-2)Gal(b1-4)GlcNAc(b1-2)Man(a1-3)[Fuc(a1-2)Gal(b1-4)GlcNAc(b1-2)Man(a1-6)]Man(b1-4)GlcNAc(b1-4)GlcNAc
# How it was run: as §1
# [3] = molecular target: Fuc(a1-2)Gal(b1-4)GlcNAc(b1-2)Man(a1-3)[Fuc(a1-2)Gal(b1-4)GlcNAc(b1-2)Man(a1-6)]Man(b1-4)GlcNAc(b1-4)[Fuc(a1-6)]GlcNAc
# How it was run: as §1
# [4] = molecular target: Fuc(a1-2)Gal(b1-4)GlcNAc(b1-6)GalNAc
# How it was run: as §1
# [5] = molecular target: Fuc(a1-2)Gal6S(b1-3)GlcNAc6S
# How it was run: as §1
# [6] = molecular target: Fuc(a1-2)Gal6S(b1-4)Glc6S
# How it was run: as §1
# [7] = molecular target: Fuc(a1-2)[Gal(a1-3)]Gal(b1-3)GlcNAc(b1-2)Man(a1-3)[Fuc(a1-2)[Gal(a1-3)]Gal(b1-3)GlcNAc(b1-2)Man(a1-6)]Man(b1-4)GlcNAc(b1-4)[Fuc(a1-6)]GlcNAc
# How it was run: as §1
# [8] = molecular target: Fuc(a1-2)[Gal(a1-3)]Gal(b1-4)GlcNAc(b1-2)Man(a1-3)[Fuc(a1-2)[Gal(a1-3)]Gal(b1-4)GlcNAc(b1-2)Man(a1-6)]Man(b1-4)GlcNAc(b1-4)[Fuc(a1-6)]GlcNAc
# How it was run: as §1
# [9] = molecular target: Fuc(a1-2)[Gal(a1-3)]Gal(b1-4)[Fuc(a1-3)]GlcNAc
# How it was run: as §1
# [10] = molecular target: Fuc(a1-2)[GalNAc(a1-3)]Gal(b1-3)GalNAc(a1-3)[Fuc(a1-2)]Gal(b1-4)GlcNAc
# How it was run: as §1
# [11] = molecular target: Fuc(a1-2)[GalNAc(a1-3)]Gal(b1-3)GlcNAc
# How it was run: as §1
# [12] = molecular target: Fuc(a1-2)[GalNAc(a1-3)]Gal(b1-3)GlcNAc(b1-2)Man(a1-3)[Fuc(a1-2)[GalNAc(a1-3)]Gal(b1-3)GlcNAc(b1-2)Man(a1-6)]Man(b1-4)GlcNAc(b1-4)[Fuc(a1-6)]GlcNAc
# How it was run: as §1
# [13] = molecular target: Fuc(a1-2)[GalNAc(a1-3)]Gal(b1-3)GlcNAc(b1-3)GalNAc
# How it was run: as §1
# [14] = molecular target: Fuc(a1-2)[GalNAc(a1-3)]Gal(b1-3)GlcNAc(b1-6)GalNAc
# How it was run: as §1
# [15] = molecular target: Fuc(a1-2)[GalNAc(a1-3)]Gal(b1-4)GlcNAc(b1-2)Man(a1-3)[Fuc(a1-2)[GalNAc(a1-3)]Gal(b1-4)GlcNAc(b1-2)Man(a1-6)]Man(b1-4)GlcNAc(b1-4)GlcNAc
# How it was run: as §1
# [16] = molecular target: Fuc(a1-2)[GalNAc(a1-3)]Gal(b1-4)GlcNAc(b1-3)GalNAc
# How it was run: as §1
# [17] = molecular target: Fuc(a1-2)[GalNAc(b1-3)]Gal
# How it was run: as §1
# Fuc(a1-3)GlcNAc = molecular target: Fuc(a1-3)GlcNAc
# How it was run: as §1
# [18] = molecular target: Fuc(a1-3)[GalNAc(b1-4)]GlcNAc6S
# How it was run: as §1
# [19] = molecular target: Fuc(a1-3)[GalNAc3S(b1-4)]GlcNAc
# How it was run: as §1
# Fuc(b1-3)GlcNAc = molecular target: Fuc(b1-3)GlcNAc
# How it was run: as §1
# [20] = molecular target: Gal(a1-3)Gal(b1-4)GlcNAc(b1-3)GalNAc
# How it was run: as §1
# [21] = molecular target: Gal(b1-3)GalNAc(a1-3)[Fuc(a1-2)]Gal(b1-4)Glc
# How it was run: as §1
# [22] = molecular target: Gal(b1-3)GlcNAc(b1-2)Man(a1-3)[Gal(b1-3)GlcNAc(b1-2)Man(a1-6)]Man(b1-4)GlcNAc(b1-4)[Fuc(a1-6)]GlcNAc
# How it was run: as §1
# [23] = molecular target: Gal(b1-4)GalNAc(a1-3)[Fuc(a1-2)]Gal(b1-4)GlcNAc
# How it was run: as §1
# Gal(b1-4)Glc = molecular target: Gal(b1-4)Glc
# How it was run: as §1
# [24] = molecular target: Gal(b1-4)GlcNAc(b1-2)Man(a1-3)[Gal(b1-4)GlcNAc(b1-2)][GlcNAc(b1-4)]Man(b1-4)GlcNAc(b1-4)GlcNAc
# How it was run: as §1
# [25] = molecular target: Gal(b1-4)GlcNAc(b1-3)Gal(b1-4)[Fuc(a1-3)GlcNAc(b1-6)]Gal(b1-4)Glc
# How it was run: as §1
# Gal6S(b1-4)Glc = molecular target: Gal6S(b1-4)Glc
# How it was run: as §1
# Gal6S(b1-4)GlcNAc6S = molecular target: Gal6S(b1-4)GlcNAc6S
# How it was run: as §1
# GlcA(b1-6)Gal = molecular target: GlcA(b1-6)Gal
# How it was run: as §1
# [26] = molecular target: GlcNAc(b1-2)Man(a1-3)[GlcNAc(b1-2)Man(a1-6)]Man(b1-4)GlcNAc(b1-4)[Fuc(a1-6)]GlcNAc
# How it was run: as §1
# [27] = molecular target: GlcNAc(b1-2)[GlcNAc(b1-4)]Man(a1-3)[GlcNAc(b1-4)][GlcNAc(b1-2)[GlcNAc(b1-6)]Man(a1-6)]Man(b1-4)GlcNAc(b1-4)[Fuc(a1-6)]GlcNAc
# How it was run: as §1
# [28] = molecular target: GlcNAc(b1-4)[GlcNAc(b1-6)]GalNAc
# How it was run: as §1
# [29] = molecular target: Neu5Ac(a2-3)Gal(b1-4)GlcNAc(b1-2)[Neu5Ac(a2-3)Gal(b1-4)GlcNAc(b1-6)]Man(a1-6)[Neu5Ac(a2-3)Gal(b1-4)GlcNAc(b1-2)Man(a1-3)]Man(b1-4)GlcNAc(b1-4)GlcNAc
# How it was run: as §1
# [30] = molecular target: Neu5Ac(a2-3)Gal(b1-4)[Fuc(a1-3)]GlcNAc(b1-3)Gal(b1-4)GlcNAc
# How it was run: as §1
# [31] = molecular target: Neu5Ac(a2-3)Gal(b1-4)[Fuc(a1-3)]GlcNAc(b1-3)GalNAc
# How it was run: as §1
# [32] = molecular target: Neu5Ac(a2-3)GalNAc(b1-4)GlcNAc
# How it was run: as §1
# [33] = molecular target: Neu5Ac(a2-6)Gal(b1-4)GlcNAc(b1-3)Gal(b1-4)[Fuc(a1-3)]GlcNAc(b1-3)Gal(b1-4)[Fuc(a1-3)]GlcNAc
# How it was run: as §1
# [34] = molecular target: Neu5Ac(a2-6)Gal(b1-4)GlcNAc(b1-6)[Gal(b1-3)GlcNAc(b1-3)]Gal(b1-4)Glc
# How it was run: as §1
# [35] = molecular target: Neu5Ac(a2-6)GlcNAc(b1-4)GlcNAc
# How it was run: as §1
# [36] = molecular target: Neu5Ac(a2-8)Neu5Ac(a2-8)Neu5Ac
# How it was run: as §1
# [37] = molecular target: Neu5Gc(a2-3)Gal(b1-3)GlcNAc
# How it was run: as §1
# Neu5Gc(a2-3)Gal(b1-4)Glc = molecular target: Neu5Gc(a2-3)Gal(b1-4)Glc
# How it was run: as §1
binder,measurement,setting,value
"CvGal1 (Crassostrea virginica), A7Y0I5 (protein) MTYQISKISQPFTSYIPNGLHIGKHLLLRGRVSYGTEAFAINLQQNPEPCNGEVAFHFNPRPGEQQCVRNSFDGGSWMDEERDQPHFPFDEGRSFTLRIEVAEEGFRTYVNGKPYVNFSHRLDLGNVHYLYLTEGAEFYDISYQDRYTLPYKSEIPQQMNVGKAVRIRGASQDNDGFSVNFACDPDNENCAFHFNPRPNEGVVVRNANLGGWGDEERDYEAEFPFHPYNYFDAMFICTDDKYLVHVNDKYFTEFNHRGGVDASSFFNIVGNLDIQDVEYFEPLEDDFVKTIPSGLVKGDVLIFRGFMKPGGDTFSINFMNGYSVEDDIAFHLNPRVGEGQVVMNCCMGGAWGDEEREDIPSPLADREPFEVKVVVKKNKFKVYVNGKKCMKFAARGNLEDIKGVNIKGEAYVYEVKLERKLEDSWEYLPGGFRVGGWVVVQAIPKKGSEGFAINFRTGSDEDSDIAFHFNPRLQENCTIRNSCAGGAWGGEERDQPDFPFEKKDTCEIAIQAQPDRFVTYVNGKRYIEFNHRLPLESITCVELTGRADFFEPKFF",glycan array binding signal (z-score),[1],6.13
same,glycan array binding signal (z-score),[2],0.157
same,glycan array binding signal (z-score),[3],-0.053
same,glycan array binding signal (z-score),[4],-0.258
same,glycan array binding signal (z-score),[5],-0.213
same,glycan array binding signal (z-score),[6],-0.259
same,glycan array binding signal (z-score),[7],0.478
same,glycan array binding signal (z-score),[8],1.42
same,glycan array binding signal (z-score),[9],-0.263
same,glycan array binding signal (z-score),[10],3.63
same,glycan array binding signal (z-score),[11],4.14
same,glycan array binding signal (z-score),[12],4.71
same,glycan array binding signal (z-score),[13],1.75
same,glycan array binding signal (z-score),[14],3.97
same,glycan array binding signal (z-score),[15],6.1
same,glycan array binding signal (z-score),[16],5.16
same,glycan array binding signal (z-score),[17],-0.306
same,glycan array binding signal (z-score),Fuc(a1-3)GlcNAc,-0.088
same,glycan array binding signal (z-score),[18],-0.215
same,glycan array binding signal (z-score),[19],-0.259
same,glycan array binding signal (z-score),Fuc(b1-3)GlcNAc,-0.219
same,glycan array binding signal (z-score),[20],-0.197
same,glycan array binding signal (z-score),[21],3.55
same,glycan array binding signal (z-score),[22],-0.265
same,glycan array binding signal (z-score),[23],4.11
same,glycan array binding signal (z-score),Gal(b1-4)Glc,-0.253
same,glycan array binding signal (z-score),[24],-0.195
same,glycan array binding signal (z-score),[25],-0.264
same,glycan array binding signal (z-score),Gal6S(b1-4)Glc,-0.291
same,glycan array binding signal (z-score),Gal6S(b1-4)GlcNAc6S,-0.182
same,glycan array binding signal (z-score),GlcA(b1-6)Gal,-0.259
same,glycan array binding signal (z-score),[26],-0.3
same,glycan array binding signal (z-score),[27],-0.249
same,glycan array binding signal (z-score),[28],-0.23
same,glycan array binding signal (z-score),[29],-0.283
same,glycan array binding signal (z-score),[30],-0.226
same,glycan array binding signal (z-score),[31],-0.166
same,glycan array binding signal (z-score),[32],-0.277
same,glycan array binding signal (z-score),[33],-0.28
same,glycan array binding signal (z-score),[34],-0.245
same,glycan array binding signal (z-score),[35],-0.303
same,glycan array binding signal (z-score),[36],-0.236
same,glycan array binding signal (z-score),[37],-0.239
same,glycan array binding signal (z-score),Neu5Gc(a2-3)Gal(b1-4)Glc,-0.311
